From PubChem BioAssay
Sampled rows, rich in hits. Any-hit rate of the full collection: about 1.5%.
eLon inh: inhibitors of E. coli Lon protease, primary screen, biochemical, fluorescence polarization; actives 0.42% (n = 360,000); P0A9M0; purified E. coli Lon protease; inhibition, % at 7.94 µM; in the data active means inhibition above about 13%, passing the limit was not always enough
Bcl-xL primary: inhibitors of human Bcl-xL, primary screen, biochemical, fluorescence polarization, HTS; Bcl-2-like protein 1 (Homo sapiens), Q07817; GST-Bcl-xL / FITC-Bim BH3 peptide fluorescence polarization; inhibition, % at 10.9 µM; actives 0.7% (n = 320,000); AID 2129, 2009;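 active means inhibition above the mean of all tested compounds plus 3 SD, cutoff set per campaign, cut at about 30% in these data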;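 further: inhibitors lower millipolarization by displacing the labeled peptide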
MEX-5 binding: MEX-5 zinc finger RNA-binding disruptors – biochemical, C. elegans, fluorescence polarization, MLPCN library, primary screen; Zinc finger protein mex-5 (Caenorhabditis elegans), Q9XUB2; MEX-5/FITC-TCR2 RNA binding; active compounds read low; activity score (negative = inhibition of binding), % at 10 µM; actives 0.38% (n = 300,000);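 active means inhibition past about -25% in most replicates, and total fluorescence under double the plate's negative control median, limit read from the data; inconclusive means replicates evenly split on the limit, or fluorescence at least double controls; inactive means too little inhibition in most replicates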
Target sequence (Q9XUB2 whole entry, looked up): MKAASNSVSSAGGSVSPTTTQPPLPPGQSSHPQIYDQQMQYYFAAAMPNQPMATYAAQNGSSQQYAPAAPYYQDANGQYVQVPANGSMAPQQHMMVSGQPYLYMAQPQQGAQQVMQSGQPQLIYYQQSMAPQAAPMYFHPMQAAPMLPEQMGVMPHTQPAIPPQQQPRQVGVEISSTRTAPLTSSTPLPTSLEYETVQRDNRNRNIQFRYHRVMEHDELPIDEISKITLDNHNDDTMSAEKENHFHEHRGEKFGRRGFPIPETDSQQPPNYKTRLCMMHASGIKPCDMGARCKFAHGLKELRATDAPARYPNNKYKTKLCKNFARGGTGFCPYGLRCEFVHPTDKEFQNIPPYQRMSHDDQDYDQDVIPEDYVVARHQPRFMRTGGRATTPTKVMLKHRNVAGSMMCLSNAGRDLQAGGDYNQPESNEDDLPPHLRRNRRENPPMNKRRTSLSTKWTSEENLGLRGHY
MCL1-BIM inh: inhibitors of MCL1 binding to BIM-BH3, primary screen, biochemical, fluorescence polarization; Induced myeloid leukemia cell differentiation protein Mcl-1 (Homo sapiens), Q07820; GST-MCL1 / FITC-Bim-BH3 fluorescence polarization; inhibition, % at 10.9 µM; actives 0.68% (n = 320,000);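 active means inhibition above the mean inhibition of all tested compounds plus 3 SD, set per campaign, cut at about 40% in these data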;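 further: higher means more loss of mP so more displacement of Bim peptide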
EBV gp42 block: Epstein-Barr virus gp42 inhibitors, primary screen, biochemical, uHTS, fluorescence polarization; inhibition, % (tested at 21.74 µM); AID 1085, 2008; Fluorescence polarization binding assay, mP read-out; actives 0.42% (n = 220,000); in the data active means inhibition above about 50%
Target sequence (Q1HVG2 whole entry, looked up): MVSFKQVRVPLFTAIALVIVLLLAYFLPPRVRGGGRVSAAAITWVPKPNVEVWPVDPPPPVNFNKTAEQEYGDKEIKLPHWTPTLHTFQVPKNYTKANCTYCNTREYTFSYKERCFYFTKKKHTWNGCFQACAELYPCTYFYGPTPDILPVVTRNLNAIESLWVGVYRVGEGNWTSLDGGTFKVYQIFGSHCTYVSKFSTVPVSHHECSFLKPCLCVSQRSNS
GLD-1 RNA inh: GLD-1/TGE RNA complex disruptors, primary screen, biochemical, fluorescence polarization; Female germline-specific tumor suppressor gld-1 (Caenorhabditis elegans), Q17339; purified GLD-1 + fluorescein TGE RNA; inhibition, % at 5.96 µM; actives 0.44% (n = 320,000);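 active means percent inhibition above a per-plate cutoff, the plate mean of test compounds plus 3 SD, cut at about 30% in these data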
BCLXL inh confirm: Bcl-xL inhibitors blocking Bim BH3 binding, confirmation, counter-screen for MCL1 inhibitor project, biochemical, fluorescence polarization; actives 54% (n = 1,700); inhibition, % at 10.9 µM; AID 2166, 2009; GST-Bcl-xL / FITC-Bim BH3 peptide FP binding; shares compounds with MCL1-BIM inh;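 active means inhibition above a cutoff equal to the mean inhibition of all tested compounds plus 3 SD, cut at about 30% in these data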
MCL1 BIM confirm: inhibitors of MCL1 binding to BIM-BH3, confirmation, biochemical, fluorescence polarization, triplicate | shares compounds with MCL1-BIM inh | GST-MCL1 / FITC-Bim-BH3 fluorescence polarization | inhibition, % at 10.9 µM | actives 61% (n = 1,700) | AID 2168, 2009;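 active means inhibition above the average of all tested compounds plus 3 SD, cut at about 40% in these data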
Each line names hits and unclear results; the compound was inactive in the other large screens (follow-up assays come after a bar, where shown).

CCC(C)(C)NC(=O)CN(C(=O)C(=O)Nc1ccc2c(c1)OCCO2)C1CC1	none (no result: EBV gp42 block)
O=C(Nc1cccc(Cl)c1)Nc1nnc([C@H]2C[C@H](O)[C@@H](CO)O2)s1	none (no result: Bcl-xL primary, MEX-5 binding, MCL1-BIM inh, EBV gp42 block, GLD-1 RNA inh)
COc1cc2c3nnc(-c4ccc(F)cc4)c-3cn(Cc3cccc(C)c3)c2cc1OC	Bcl-xL primary 96.3, MEX-5 binding inconclusive, MCL1-BIM inh 99.3, GLD-1 RNA inh 49.5 | BCLXL inh confirm 84.9 | MCL1 BIM confirm 90.1
COc1ccc(-n2cccc2/C=C2\C(=N)N3N=C(c4ccco4)SC3=NC2=O)cc1	MCL1-BIM inh 66, EBV gp42 block 76 | BCLXL inh confirm inactive | MCL1 BIM confirm 81
O=S1(=O)c2ccc(Br)cc2N2CCC[C@@H]2CN1Cc1ccccc1	none (no result: Bcl-xL primary, MEX-5 binding, MCL1-BIM inh, EBV gp42 block, GLD-1 RNA inh)
CC(C)(C)c1cc(NC(=O)C2(C)CCN2C(=O)C2(c3ccccc3)CCCC2)no1 (stereo unspecified)	none (no result: Bcl-xL primary, MEX-5 binding, MCL1-BIM inh, EBV gp42 block, GLD-1 RNA inh)
Fc1ccc(-c2ccnc3nc(N4CCN(c5ccccc5)CC4)nn23)cc1	none
COc1ccc(N2C3=C(CC4=C2CCCC4=O)C(=O)CCC3)cc1	Bcl-xL primary 75.0, MCL1-BIM inh 77.3 | BCLXL inh confirm 32.1 | MCL1 BIM confirm inactive
CC1(OC(=O)c2ccc(Cl)nc2)C(=O)C=C2C=C(c3ccc(C#N)cc3)OC=C2C1=O (stereo unspecified)	MEX-5 binding inconclusive (no result: eLon inh, EBV gp42 block)
Cc1ccc(C(=O)N/C(=C\c2ccc(-c3ccccc3[N+](=O)[O-])o2)C(=O)NCCN(C)C)cc1	Bcl-xL primary 56.3, MCL1-BIM inh 65.8 (no result: EBV gp42 block) | BCLXL inh confirm inactive | MCL1 BIM confirm inactive
C=CCn1c(SCC(=O)Nc2ccc(F)cc2)nc2ccccc2c1=O	none (no result: EBV gp42 block)
O=C1/C(=C/C=C/c2ccco2)SC(=S)N1NS(=O)(=O)c1ccccc1	Bcl-xL primary 67, MCL1-BIM inh 83 (no result: MEX-5 binding) | BCLXL inh confirm 45 | MCL1 BIM confirm 73
COC(=O)CCCC1=CC2=CC(=O)C(C)(OC(=O)c3cccs3)C(=O)C2=CO1 (stereo unspecified)	Bcl-xL primary 105, MEX-5 binding -49, MCL1-BIM inh 122, GLD-1 RNA inh 93 (no result: eLon inh, EBV gp42 block) | BCLXL inh confirm 53 | MCL1 BIM confirm 69
CC(C)CN(C(=O)COC(=O)c1cc2c(s1)CCC2)C1CCS(=O)(=O)C1 (stereo unspecified)	MCL1-BIM inh 42 | BCLXL inh confirm inactive | MCL1 BIM confirm inactive
Cc1cc(C)c[n+](-c2nc3ccccc3nc2[N-]S(=O)(=O)c2ccc(Br)s2)c1	Bcl-xL primary 61.9, MCL1-BIM inh 47.2, EBV gp42 block 65.6 | BCLXL inh confirm 63.3 | MCL1 BIM confirm 92.1
O=C1C=C(O)c2c(O)cc(O)c(O)c2C1=O	MEX-5 binding -100, MCL1-BIM inh 95 (no result: EBV gp42 block) | BCLXL inh confirm inactive | MCL1 BIM confirm 97
COc1cccc(CNC(=O)COc2ccc(C(=O)c3ccccc3)cc2)c1	none (no result: EBV gp42 block)
COc1ccc(Br)cc1C(=O)Nc1ccc(N2CCCC2)cc1	MCL1-BIM inh 46 (no result: EBV gp42 block) | BCLXL inh confirm inactive | MCL1 BIM confirm inactive
O=C(O)c1cc(-c2ccc(/C=C3\NC(=O)N(c4ccc(Cl)cc4)C3=O)o2)ccc1Cl	MEX-5 binding inconclusive, MCL1-BIM inh 72.1 | BCLXL inh confirm 31.5 | MCL1 BIM confirm 54.8
CCN(CC)c1ccc2cc(-c3nc4ccccc4[nH]3)c(=O)oc2c1	Bcl-xL primary 81, MEX-5 binding inconclusive, MCL1-BIM inh 76, GLD-1 RNA inh 42 | BCLXL inh confirm 89 | MCL1 BIM confirm 105
O=C(NC(=S)N1CCCCCC1)c1ccc(Cl)cc1Cl	MCL1-BIM inh 43.1 | BCLXL inh confirm inactive | MCL1 BIM confirm inactive
Cc1cc(/C=C\c2ccc3cc(N(C)C)ccc3[n+]2C)c(C)n1-c1ccccc1	Bcl-xL primary 54, MCL1-BIM inh 132, GLD-1 RNA inh 139 (no result: MEX-5 binding, EBV gp42 block) | BCLXL inh confirm 41 | MCL1 BIM confirm 101
Cc1ccccc1-c1cc(C(=O)NCc2cccc(C(F)(F)F)c2)nn1CC1CC(c2cccc([N+](=O)[O-])c2)=NO1 (stereo unspecified)	none (no result: MEX-5 binding, EBV gp42 block)
NC(=O)COc1ccc(-n2cnnn2)cc1	none
COC(=O)c1ccc(C(=O)OC)c(NC(=S)N2CCC(C(N)=O)CC2)c1	none
O=C1NC(=O)/C(=C\c2ccc(O)cc2O)S1	Bcl-xL primary 31.0, MCL1-BIM inh 50.1 | BCLXL inh confirm 94.3 | MCL1 BIM confirm 133.0
O=C(Cn1cnc2cc([N+](=O)[O-])ccc2c1=O)NCc1ccccc1	none
CC1CCCN(C(c2ccccc2)c2sc3ncnn3c2O)C1 (stereo unspecified)	none
CCNc1nc(-c2cc(C)n(Cc3ccco3)c2C)cs1	Bcl-xL primary 41, MCL1-BIM inh 46 | BCLXL inh confirm inactive | MCL1 BIM confirm inactive
COc1cc(C(=O)NC(=S)Nc2ccc3ccccc3c2)cc(OC)c1OC	none (no result: Bcl-xL primary, MEX-5 binding, MCL1-BIM inh, EBV gp42 block, GLD-1 RNA inh)
CCC(=O)N1CCN(c2ccc(NC(=O)c3cccs3)cc2)CC1	MCL1-BIM inh 42.5 | BCLXL inh confirm inactive | MCL1 BIM confirm inactive
Cc1ccc(N=Nc2c(O)n(CN3CCOCC3)c3ccccc23)cc1	Bcl-xL primary 96.4, MEX-5 binding -27.8, MCL1-BIM inh 77.6, EBV gp42 block 94.0, GLD-1 RNA inh 89.1 | BCLXL inh confirm inactive | MCL1 BIM confirm inactive
COc1ccccc1CNC(=O)/C=C/c1ccc(Br)o1	MCL1-BIM inh 42 | BCLXL inh confirm inactive | MCL1 BIM confirm inactive
Nc1ccc(C(=O)N/N=C\c2cc(N=Nc3cccc4ccccc34)ccc2O)cc1	MCL1-BIM inh 66 | BCLXL inh confirm inactive | MCL1 BIM confirm 72
COCCN(C(=O)COC(=O)c1cc2c(s1)CCC2)c1c(N)n(Cc2ccccc2)c(=O)[nH]c1=O	Bcl-xL primary 32, MCL1-BIM inh 91 (no result: EBV gp42 block) | BCLXL inh confirm 40 | MCL1 BIM confirm 88
COC(=O)CN(c1ccccc1)S(=O)(=O)c1ccc(F)cc1	MCL1-BIM inh active | BCLXL inh confirm inactive | MCL1 BIM confirm inactive
